Rows were chosen to be rich in hits. Some 2.1% of all compounds tested hit in one or more screens of this group.
aSyn 5UTR inh – 5' untranslated region of α-synuclein, MLPCN primary screen; alpha-synuclein 5'UTR reporter, inhibitor activity; AID 1813; inhibition, % (tested at 7.5 µM); actives 0.82% (n = 300,000); in the data active means inhibition above about 60%; inconclusive means no clear call, values can overlap the other calls;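 further: H4 neuroglioblastoma cells stably carrying SNCA 5'UTR luciferase fusion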
KLF5 inhibitor – inhibitors of KLF5 expression. actives 0.23% (n = 290,000). DLD-1 KLF5 promoter-luciferase reporter, luminescence. inhibition, % at 5 µM;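 active means inhibition above a per-plate limit of that plate's mean compound inhibition plus 3 SD, cut at about 60% in these data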;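 further: higher means less KLF5 promoter-driven luciferase light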
Platelet DG rel – platelet dense granule release activity; inhibition, %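 (compounds screened at 7.5 µM in platelet-rich plasma)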; human platelet-rich plasma, SFLLRN dense granule ATP release, luminescence; AID 1663; actives 0.22% (n = 300,000);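 active means mean replicate score, as percent of positive control, at or above 50; inconclusive means mean below 50 but at least one replicate at or above 50; inactive means mean and every replicate below 50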
HIF activator – HIF pathway transcriptional activation; U2OS HRE-luciferase reporter, luminescence; normalized: DMSO 0%, desferrioxamine 100%; activation, % at 7.5 µM (by protocol); actives 0.32% (n = 300,000);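 active means mean activation of at least 10% of the iron chelator positive control signal, with at least half of replicates also reaching 10%; inconclusive means mean and replicate majority disagree about reaching 10%; inactive means mean and most replicates under 10%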
Wee1 stabilizer – blocks degradation of human Wee1 kinase; actives 1.2% (n = 220,000); P30291; HeLa Luc-Wee1K328M stability, luciferase luminescence; 100% = proteasome inhibitor MG132 effect; reporter increase, % at 5 µM; AID 1321;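 active means activation above the mean of all tested compounds plus 3 SD, set per screening run, cut at about 8.8% in these data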;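 further: cells exposed to compound for 20 h before luminescence read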
Target sequence (P30291 whole entry K328M): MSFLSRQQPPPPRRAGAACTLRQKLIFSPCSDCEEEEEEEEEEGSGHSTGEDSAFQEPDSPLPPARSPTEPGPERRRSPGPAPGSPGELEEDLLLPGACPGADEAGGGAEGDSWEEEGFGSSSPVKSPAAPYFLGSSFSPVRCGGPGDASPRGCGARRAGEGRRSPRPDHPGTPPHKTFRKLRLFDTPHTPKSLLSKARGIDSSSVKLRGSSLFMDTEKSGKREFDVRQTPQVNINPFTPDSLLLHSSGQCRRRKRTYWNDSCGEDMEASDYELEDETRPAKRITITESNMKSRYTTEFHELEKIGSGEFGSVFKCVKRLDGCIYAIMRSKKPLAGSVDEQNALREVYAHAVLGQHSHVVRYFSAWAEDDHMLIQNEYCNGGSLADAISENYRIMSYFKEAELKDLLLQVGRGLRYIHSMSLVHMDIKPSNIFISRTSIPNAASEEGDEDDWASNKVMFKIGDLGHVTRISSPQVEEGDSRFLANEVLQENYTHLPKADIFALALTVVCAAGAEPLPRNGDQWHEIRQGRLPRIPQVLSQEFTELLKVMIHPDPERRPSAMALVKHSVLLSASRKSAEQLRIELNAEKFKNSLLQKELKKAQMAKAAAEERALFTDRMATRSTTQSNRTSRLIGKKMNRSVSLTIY
Wee1 stab conf – confirmation of human Wee1 degradation inhibitors; shares compounds with Wee1 stabilizer; HeLa Luc-Wee1K328M degradation, luminescence; vehicle 0%, proteasome-blocked wells 100%; activation, % at 5 µM; actives 4% (n = 1,100); in the data active means activation above about 8.9%
Large screens that a line does not name were inactive (follow-up assays come after a bar, where shown).

Cc1ccc2nc(-c3ccc4c(c3)NC(=O)CO4)cn2c1	Wee1 stabilizer 20 | Wee1 stab conf inactive
CCN(CC)c1ccc(/C=N/NC(=O)c2ccoc2C)cc1	Platelet DG rel 67.5, Wee1 stabilizer 15.8 | Wee1 stab conf inactive
O=C(CCc1n[nH]c(=O)[nH]c1=O)Nc1cccc([N+](=O)[O-])c1	Wee1 stabilizer 13.3 | Wee1 stab conf inactive
Cc1ccc(-n2nc(-c3ccccc3)cc2Nc2ccccc2N)cc1	Wee1 stabilizer 11 | Wee1 stab conf inactive
COc1ccc(NC(=O)C(=O)NNC(=O)C(C)Oc2ccc(Cl)cc2Cl)cc1 (centres undefined)	none
On1onc2c3cc(-c4ccccc4)nc3ccc21	Wee1 stabilizer 38.7 (no result: aSyn 5UTR inh, Platelet DG rel, HIF activator) | Wee1 stab conf 30.5
CCCc1cc(=O)n2[nH]c(-c3ccc(C)cc3)cc2n1	Wee1 stabilizer 13 | Wee1 stab conf inactive
CCOc1ccc(NC(=S)Nc2ccc(OCc3ccccc3)cc2)cc1	Wee1 stabilizer 16.5 | Wee1 stab conf inactive
COc1cc(/C=N/N=C/c2cc(OC)c(O)c(OC)c2)cc(OC)c1O	none
O=C(COc1ccc(Br)cc1)Nc1ccc(CN2CCOCC2)cc1	none (no result: Wee1 stabilizer)
COc1ccc2cc(C3CC(c4ccco4)=NN3S(=O)(=O)c3ccccc3)c(Cl)nc2c1 (centres undefined)	Wee1 stabilizer 16.5 | Wee1 stab conf inactive
Cc1ccc(NC(=O)CCCN2C(=O)/C(=C/C=C/c3ccccc3)SC2=S)cc1	none
CCOCCc1nnc(NC(=O)C2CC(=O)N(c3ccc(OCC)cc3)C2)s1 (centres undefined)	none (no result: Wee1 stabilizer)
O=S(=O)(c1cccs1)N1CCN(c2ccc(O)cc2)CC1	Wee1 stabilizer 23 | Wee1 stab conf inactive
Cc1cc(N2CCCC2)nc(N2C3CCC2CC(O)(c2ccc(F)cc2)C3)n1 (centres undefined)	Wee1 stabilizer 16 | Wee1 stab conf inactive
CCOc1cc(/C=C2\C(=O)ON=C2C)ccc1OCc1ccccc1	Wee1 stabilizer 17.8 | Wee1 stab conf inactive
CC(=O)c1cc2c(C)c(C(=O)c3ccccc3)oc2cc1O	Wee1 stabilizer 11.8 | Wee1 stab conf inactive
COc1ccc(/C=N/N=C(\N)c2nonc2N)cc1OC	Wee1 stabilizer 11.2 | Wee1 stab conf inactive
NC(=O)CC1C(=O)N(c2ccccc2)C(=S)N1NC(=O)c1ccccc1 (centres undefined)	none (no result: Wee1 stabilizer)
O=C(O)CCC(=O)N1N=C(c2ccccc2)CC1c1ccc2nccnc2c1 (centres undefined)	Wee1 stabilizer 13.0 | Wee1 stab conf inactive
COc1cc(Cl)c(C)cc1NC(=O)COC(=O)c1cc[n+]([O-])cc1	none
COc1ccc(S(=O)(=O)N2c3ccccc3OCC2c2ccccc2)cc1 (centres undefined)	none
CCOCCCNC(=S)Nc1ccc(S(N)(=O)=O)cc1	Wee1 stabilizer 13.4 | Wee1 stab conf inactive
Cc1cc(O)c(NC(=O)c2cc([N+](=O)[O-])ccc2Cl)cc1C	Wee1 stabilizer 44.9 | Wee1 stab conf inactive
Cc1ccc(C)c(S(=O)(=O)Nc2nc(C)c(C(=O)Nc3ccccc3)s2)c1	Wee1 stabilizer 13.6 | Wee1 stab conf inactive
N=c1sccn1CC(=O)Nc1ccc2c(c1)CCC2	none
COC(=O)c1cc(S(=O)(=O)NCCN2CCN(c3ccccc3F)CC2)c[nH]1	none (no result: Wee1 stabilizer)
Cc1nc(-c2ccccn2)nc(N(C)c2ccccc2)c1Cl	none (no result: Platelet DG rel, Wee1 stabilizer)
CCN(CC)CC(=O)NN(Cc1ccccc1)c1ccccc1	Wee1 stabilizer 11.1 | Wee1 stab conf inactive
C/C(CC(=O)NCc1ccco1)=N\NC(=O)c1ccc([N+](=O)[O-])cc1Cl	none (no result: Wee1 stabilizer)
O=C(c1ccco1)N1CCC(c2nc3c(nnn3Cc3ccc(F)cc3)c(=O)[nH]2)CC1	none (no result: Wee1 stabilizer)
CCCCCCCC1(C)NC(=O)N(c2ccccc2)N1 (centres undefined)	Wee1 stabilizer 14 (no result: HIF activator) | Wee1 stab conf inactive
CCOC(=O)C1=C(C)NC(=S)NC1/C=C/c1ccccc1 (centres undefined)	Wee1 stabilizer 16.0 | Wee1 stab conf inactive
Cc1ccn2c(c1)nc(=S)n2C(=O)c1ccccc1	Wee1 stabilizer 14 | Wee1 stab conf inactive
O=c1cccc2n1Cc1cc3ccccc3nc1-2	none
Nc1nonc1-n1nnc(C(=O)N/N=C/c2ccc(OCc3ccccc3)cc2)c1CNc1ccccc1	none (no result: Wee1 stabilizer)
COc1ccc(-c2noc(CCC(=O)NCCc3ccccc3)n2)cc1	none (no result: Wee1 stabilizer)
O=C(CN(Cc1ccccc1)C1=NCCS1)c1ccccc1	none
Cc1ccc(C)c(N(CC(=O)N2CCCC2)S(C)(=O)=O)c1	none (no result: Wee1 stabilizer)
CN(C)S(=O)(=O)c1cccc(NC(=O)CNCC2CCCCC2)c1	Wee1 stabilizer 12 | Wee1 stab conf inactive
CC(OC(=O)Cn1cnc2c1c(=O)n(C)c(=O)n2C)C(=O)N(C)c1ccccc1 (centres undefined)	none (no result: KLF5 inhibitor, Wee1 stabilizer)
Cc1ccc2nc3sc(C(=O)Nc4c(C)[nH]c(=O)[nH]c4=O)c(N)c3cc2c1	none
CCN(CC)CCNC(=O)c1ccc(NC(=O)c2ccccc2-c2ccc(C(F)(F)F)cc2)cc1	none (no result: Wee1 stabilizer)
COc1ccccc1OCC(=O)Nc1ccc(N2CCCCC2)cc1	Wee1 stabilizer 11.2 | Wee1 stab conf inactive
CCS(=O)(=O)Nc1cccc(-c2nc3cccnc3s2)c1	Wee1 stabilizer 12.2 | Wee1 stab conf inactive
Cc1cc(OCC(=O)NNC(=S)NC(=O)c2ccc(Br)o2)ccc1Cl	none (no result: aSyn 5UTR inh, Platelet DG rel, HIF activator, Wee1 stabilizer)
COc1ccccc1-c1ccc(SCc2ccccc2)nn1	none
O=C(N/N=C/c1ccc(F)cc1)c1ccccc1	Wee1 stabilizer 11.5 | Wee1 stab conf inactive
FC(F)(F)c1nnc2c(Sc3ccc(Cl)cc3)nc3ccccc3n12	none
Cc1ccc(C)c(C(=O)NC2CC(C)(C)NC(C)(C)C2)c1	none
COc1ccccc1-c1ccc(SCc2ccccc2F)nn1	Wee1 stabilizer 13.1 | Wee1 stab conf 13.9
Cc1ccc(NC(=O)c2noc3c2CCCCC3)cc1C	Wee1 stabilizer 13 | Wee1 stab conf inactive
Cc1csc2sc(-c3ccnc(SCC(=O)NCc4ccccc4)n3)c(C)c12	Wee1 stabilizer 14 | Wee1 stab conf 22
Cc1ccc(S(=O)(=O)N2CCN(Cc3ccco3)CC2)c(C)c1	none (no result: Wee1 stabilizer)
OCCN(CCO)c1ncnc2c1sc1nc(N3CCOCC3)c3c(c12)CCCC3	Wee1 stabilizer 13.9 | Wee1 stab conf inactive
CC1=NCCN1CCNC(=O)Nc1ccc(C(C)(C)C)cc1	Wee1 stabilizer 14.9 | Wee1 stab conf inactive
O=C(N/N=C/c1ccc(Cl)cc1)c1cc2c(s1)-c1ccccc1CC2	Wee1 stabilizer 26.3 | Wee1 stab conf inactive
CCOC(=O)C1CCN(C(=O)c2oc3ccc(S(=O)(=O)N4CC(C)CC(C)C4)cc3c2C)CC1 (centres undefined)	Wee1 stabilizer 10.9 | Wee1 stab conf inactive
CCCCCC(=O)NNC(=S)NC(=O)c1ccccc1[N+](=O)[O-]	none
COc1ccccc1-n1cnnc1SCC(=O)Nc1nc(C)c(Cl)cc1Cl	Wee1 stabilizer 13 | Wee1 stab conf inactive

Screening results as filed in PubChem.
